This note sets out measurements from PubChem BioAssay AID2284363 (EPA ToxCast).

The source made the active and inactive calls. The calls were made as follows: active = hit-call score of the fitted dose curve at least 0.9, where 1 is the maximum; inactive = score below 0.9.

This assay deals with Nuclear factor erythroid 2-related factor 2 (Homo sapiens) (UniProt Q16236). Kind of assay: ERF_US_NR_hNFE2L2: Eurofins (ERF) Cell Based Nuclear Translocation LeadHunter Assay for human Transcription Factor Keap1-Nrf2 Agonism. The protocol: ERF_US_NR_hNFE2L2 is a cell-based, single-readout assay that uses extracted gene-proteins in a cell-line assay. Measurements were taken 6 hours after chemical dosing in a 384-well plate. See Keap1-Nrf2 Human Transcription Factor Cell Based Agonist Nuclear Translocation Assay, DiscoverX.ERF_US_NR_hNFE2L2 is an assay component calculated from the ERF_US_NR_hNFE2L2 assay. It is designed to measure protein fragment complementation using a type of binding reporter as detected by chemiluminescence with fluorimetry technology.Data from the assay component ERF_US_NR_hNFE2L2 was analyzed at the assay endpoint, ERF_US_NR_hNFE2L2, in the positive analysis fitting direction relative to DMSO as the negative control and baseline of activity. Using a type of binding reporter, gain-of-signal activity can be used to understand changes in binding as they relate to gene NFE2L2. To generalize the intended target to other relatable targets, this assay endpoint is annotated to the dna binding intended target family, where the subfamily is basic leucine zipper.
Chain of Nuclear factor erythroid 2-related factor 2 (Homo sapiens) (Q16236 whole entry, looked up, the tested form may be a part): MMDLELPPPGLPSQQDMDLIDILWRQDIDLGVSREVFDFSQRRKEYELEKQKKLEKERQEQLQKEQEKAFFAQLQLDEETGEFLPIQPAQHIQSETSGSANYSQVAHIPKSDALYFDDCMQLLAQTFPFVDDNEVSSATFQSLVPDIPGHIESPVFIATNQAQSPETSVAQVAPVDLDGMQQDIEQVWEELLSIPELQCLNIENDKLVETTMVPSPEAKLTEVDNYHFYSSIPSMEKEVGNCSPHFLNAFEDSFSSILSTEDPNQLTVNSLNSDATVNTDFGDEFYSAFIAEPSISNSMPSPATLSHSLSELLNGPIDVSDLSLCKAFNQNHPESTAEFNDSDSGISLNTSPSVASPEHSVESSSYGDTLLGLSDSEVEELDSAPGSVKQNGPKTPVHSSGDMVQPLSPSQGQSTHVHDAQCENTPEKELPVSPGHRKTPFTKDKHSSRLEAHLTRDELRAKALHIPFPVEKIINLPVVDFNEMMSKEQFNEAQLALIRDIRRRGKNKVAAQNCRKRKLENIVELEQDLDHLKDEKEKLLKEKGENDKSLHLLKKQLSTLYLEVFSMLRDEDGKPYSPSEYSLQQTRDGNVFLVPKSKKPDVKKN
Cells were seeded in a total volume of 20 uL into white walled, 384-well microplates and incubated at 37C overnight prior to testing.For agonist determination, cells were incubated with sample to induce response. Intermediate dilution of sample stocks was performed to generate 5X sample in assay buffer. 5 uL of 5X sample was added to cells and incubated at room temperature for 6 hours. Final assay vehicle concentration was 1%. The results are expressed as a percent efficacy relative to the maximum response of the control ligand.
For `O=C(O)C(F)(F)C(F)(F)C(F)(F)F`, the result was inactive. With `O=C(O)CCC(F)(F)C(F)(F)C(F)(F)C(F)(F)C(F)(F)F`, the compound was called inactive. As to `O=C(O)C(F)(F)C(F)(F)C(F)(F)C(F)(F)C(F)(F)C(F)(F)C(F)(F)C(F)(F)Cl`, the call was inactive.

As a reminder, the AC50 is the concentration at which the activity in the assay is half-maximal. Regarding `OCCC(F)(F)C(F)(F)C(F)(F)C(F)(F)C(F)(F)C(F)(F)C(F)(F)C(F)(F)F`, the AC50 was 1.94 µM (active).
